Shown are actives, neighbours in structure and some others; about 3.3% of the full set was active somewhere.
LDHA block – inhibitors of human lactate dehydrogenase A; purified LDHA, NADH/diaphorase-resazurin fluorescence; stronger effect = lower value; P00338; activity change, % (values are at about 110 or 230 µM); hit rate 0.15% among 480,000; in the data active = activity change below about -30%; inconclusive = mostly about -25% to -30%;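 note: plate controls were DMSO wells for no effect and wells without enzyme for full effect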
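LDH5 2 nM; NADH 0.06 mM, pyruvate 0.2 mM; 200 mM Tris pH 7.4, EDTA, Tween-20; 5 min RT. Detection: diaphorase 0.133 mg/mL + resazurin 37 µM, fluorescence ex540/em590 at 0 and 20 min; normalized to enzyme-free and DMSO wells.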
DRD3 antagonist – D3 dopamine receptor (human) antagonism; P35462; D3R cells, DiscoveRx beta-arrestin luminescence, antagonist mode; stronger effect = lower value; max response, negative = inhibition, %; hit rate 2.5% among 360,000; AID 652054; in the data active = max response below about -50%; inconclusive = no clear call, values can overlap the other calls; note: % is set by controls: 0 for no effect and ±100 for the full control effect
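Cells plated overnight at 1500 cells/well, then exposed to library compounds with dopamine controls for 90 minutes at 37 degrees C. DiscoveRx reagent added for 30–60 minutes at room temperature; luminescence read, quantitative HTS format.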
PI5P4K alpha inh – PI5P4K alpha (human) kinase inhibition | P48426 | PI5P4Kalpha enzyme, ADP-Glo luminescence, 60 min; stronger effect = lower value | max response, % | hit rate 1.2% among 330,000; active = max response of -50% or lower; inconclusive = between -30% and -50%; inactive = -30% or higher; note: value at the top dose of about 77 µM; % is set by controls: 0 for no effect and ±100 for the full control effect
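qHTS, 1536-well: enzyme/substrate mix, compound by pin tool, 5 microM ATP final; RT 60 min; ADP-Glo reagents 1 (45 min) then 2 (30 min); luminescence.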
DRD3 agonist – activates the human D3 dopamine receptor; D3R DiscoveRx beta-arrestin cells, luminescence, 90 min; hit rate 0.58% among 410,000; max activation, %; in the data active = max activation above about 30%; note: 0% is about no effect
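Cells at 1500/well, incubated overnight, then treated with pinned compounds (dopamine as control) for 90 min at 37 degrees C. DiscoveRx reagent added for 30 - 60 minutes at room temperature; luminescence read.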
PI4K2A block – PI4K2A (human) kinase inhibition; Q9BTU6; purified PI4K2A, ADP-Glo luminescence, 1 h; stronger effect = lower value; activity change, negative = inhibition, % at 76.9 µM; hit rate 0.13% among 420,000; AID 1346378; in the data active = activity change below about -50%; inconclusive = mostly about -30% to -49%;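 note: -100% = wells without enzyme as full effect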
Target sequence (Q9BTU6 whole entry, looked up): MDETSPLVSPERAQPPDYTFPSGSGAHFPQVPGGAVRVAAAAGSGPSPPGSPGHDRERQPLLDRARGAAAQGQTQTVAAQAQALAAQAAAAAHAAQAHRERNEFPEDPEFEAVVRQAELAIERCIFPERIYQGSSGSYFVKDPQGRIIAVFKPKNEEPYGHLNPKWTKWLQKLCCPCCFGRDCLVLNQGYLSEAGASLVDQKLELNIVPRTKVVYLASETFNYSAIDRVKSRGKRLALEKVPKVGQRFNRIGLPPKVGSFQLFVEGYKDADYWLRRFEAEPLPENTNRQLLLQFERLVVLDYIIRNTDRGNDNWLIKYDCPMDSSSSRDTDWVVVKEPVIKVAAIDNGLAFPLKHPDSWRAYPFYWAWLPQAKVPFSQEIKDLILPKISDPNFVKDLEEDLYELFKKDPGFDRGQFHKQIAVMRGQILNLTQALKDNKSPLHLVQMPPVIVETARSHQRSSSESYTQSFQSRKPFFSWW
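ADP-Glo luminescence measured ADP generated by PI4K2A enzyme (4 ug/mL before mixing) with 1.2 mM PI substrate (pre-mix) and 300 microM ATP (pre-mix). Tris pH7.5 buffer with MgCl2, Triton X-100; 1 h reaction at ambient temperature.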
* marks the source's active call; other numbers are inactive results; ? = inconclusive; . = no result shown; ! = not active in a repeat.

SMILES	LDHA block	DRD3 antagonist	PI5P4K alpha inh	DRD3 agonist	PI4K2A block
Cc1ccc(C(=O)Nc2nnc(S(=O)(=O)N3CCOCC3)s2)cc1	-1	-57*	?	-9	-6
C/C(=N\NC(=O)c1cc(O)cc(O)c1)c1ccc(NC(=O)Cc2ccccc2)cc1	-5	2	-90*	3	-7
CNc1cncc(-c2cc(C)c(O)c(C)c2)n1	7	-3	-14	76*	2
O=C(COC(=O)C1CCN(S(=O)(=O)c2cc([N+](=O)[O-])ccc2Cl)CC1)Nc1ncc(Cl)cc1Cl	13	-13	-50*	2	4
O=C(NC1CCCCC1)C(c1cccc2ccccc12)n1c(=O)c(-c2ccco2)nc2ccccc21 (stereo not given)	-1	-26	-82*	-10	-14
CCC(C)(CNC(=O)NCc1csc(C)n1)N1CCOCC1 (stereo not given)	9	.	.	.	.
CC(C)(C)c1ccc(-c2nnc(SCc3ccccc3)n2Cc2ccco2)cc1	.	.	.	.	-9
Nc1nc2c(c(=O)[nH]1)N(C=O)C(CNc1ccc(C(=O)N[C@@H](CCC(=O)O)C(=O)O)cc1)CN2 (stereo not given in full)	.	.	.	13	.
Cn1c2ccccc2c2ccc3c(c21)C(=O)C=CC3=O	19	-22	-72*	2	-15
CSC1=N/C(=C\c2sccc2C)C(=O)S1	-2	.	.	.	.
CCCCn1nnnc1C(c1ccccc1)N1CCN(C/C=C/c2ccccc2)CC1 (stereo not given)	-1	-71*	0	-15	-2
Cc1ccc(S(=O)(=O)N2CCCCC2)cc1NC(=O)Cn1ncc(Cl)c(Cl)c1=O	4	-64*	-52*	-20	?
Cc1ccccc1N1C(=O)c2sc3nc4c(c(=O)n3c2C1=O)CCC4	2	-57*	.	-3	3
O=c1cc(CSc2nnc(Nc3ccccc3)s2)nc2sccn12	0	-3	-27	6	-3
O=C(Nc1cnc2ccccc2c1)NC1CCCC1	5	.	.	.	.
Cc1ccccc1NC(=S)NC(=O)/C=C/c1ccco1	3	7	-58*	-2	-25
Cc1cccc(C)c1NC(=O)c1ccc2sc([C@H]3C[C@H](O)[C@@H](CO)O3)nc2c1	-8	-25	-5	-6	-1
CC(=O)c1ccc(NC(=O)CSCc2ccc(Cl)cc2Cl)cc1	9	.	.	.	.
COc1ccc(S(=O)(=O)N(C(=O)C(C)C)c2ccc3oc(=O)sc3c2)cc1	1	?	.	5	1
Cc1nnc(SCC(=O)N/N=C/c2cc(Cl)c(O)c(Cl)c2)s1	-3	21	-79*	2	4
C/C(N)=C(/C#N)C(=O)COC(=O)C1Cc2ccccc2CN1S(C)(=O)=O (stereo not given)	-1	15	-59*!	9	9
Cc1[nH]nc2c1C1(CCN(Cc3ccccc3)CC1)C(C#N)=C(N)O2	0	0	-8	1	2
CCOC(=O)N=Nc1c2ccccc2c2nc3no[nH]c3nc12	30	-65*	9	-18	-26
CC1(C)Cc2c(C#N)c(N3CCN(C(=O)c4ccco4)CC3)nc(Cc3ccccc3)c2CO1	-7	0	-7	30*	3
CCCCn1nc(C(=O)NCCc2cccs2)c2ccccc2c1=O	-13	.	.	.	.
SMILES	LDHA block	DRD3 antagonist	PI5P4K alpha inh	DRD3 agonist	PI4K2A block
Cc1cccc(C(=O)NNC(=O)c2ccc(F)cc2)c1	-6	-5	-2	-4	1
Oc1ccc(-c2nc(-c3ccc4c(c3)OCCCO4)cs2)cc1	4	.	.	.	.
CCOC(=O)Cn1c(=O)c2c3c(sc2n(CCN(C)C)c1=O)CCC(C)C3 (stereo not given)	16	.	.	.	.
CC(C)CCNC(=O)CCC(=O)NC(C)(C)C	6	.	.	.	.
CCOc1ccc(C(=O)NCCN2CCCC2)cc1	2	-58*	7	-10	-5
O=C(NCCCN1CCN(c2ccccc2)CC1)Nc1ccccc1C(F)(F)F	-5	?	9	30*	-2
Cc1ccc(NC(=O)c2cc3cc(Cl)ccc3[nH]2)cc1	-2	.	.	.	.
Oc1ccc2c(c1)OCC1(O)Cc3cc(O)c(O)cc3C21 (stereo not given)	2	7	-88*	-7	-3
C[n+]1ccc(/C=C/c2ccc(Br)cc2)cc1	-32*	-14	-4	0	10
CCc1ccc2oc(C(=O)N(Cc3ccc(C(C)(C)C)cc3)C3CCS(=O)(=O)C3)cc(=O)c2c1 (stereo not given)	-5	.	.	.	.
COCCCNc1nc2ccccc2nc1NS(=O)(=O)c1cccs1	-7	-64*	0	-3	0
CCCN1C(=O)c2ccc(C(=O)Nc3cc(C)ccc3O)cc2C1=O	-10	0	-8	8	-56*
COc1ccc(-n2nnnc2S(=O)(=O)CC(=O)N2CCCCC2)cc1	-6	-98*	1	-9	57
CC(C)NC(=O)COc1coc(CN2CCN(c3ccccc3)CC2)cc1=O	-9	-62*	-6	1	0
CCOC(=O)CCNCC1COc2ccccc2O1 (stereo not given)	-5	?	1	3	4
CC1(c2ccccc2)NC(=O)N(CC(=O)Nc2ccc([N+](=O)[O-])cc2)C1=O (stereo not given)	-2	1	-24	-8	1
O=C(c1ccc2c(=O)n(Cc3ccco3)c(=S)[nH]c2c1)N1CCN(c2ccccc2)CC1	-4	-50*	-17	-1	2
Cc1cn([C@H]2C[C@H](N[S+](=O)([O-])Cc3ccc([N+](=O)[O-])cc3)[C@@H](CO)O2)c(=O)[nH]c1=O	-3	.	.	.	.
O=C(c1cccs1)N1N=C(c2ccc(F)cc2)CC1c1ccc2nccnc2c1 (stereo not given)	4	.	.	.	.
O=C(NCCc1cccc(Cl)c1)C1CCOCC1	0	.	.	.	.
O=C(NCCCO)c1ccc2nc(-c3ccco3)c(-c3ccco3)nc2c1	10	15	-25	4	-5
Cc1sc2nc(CSc3nnnn3-c3ccc(Cl)cc3)[nH]c(=O)c2c1C	-15	-9	-17	1	-3
COc1ccc(CCC(=O)N2CCN(C3CCCCC3)CC2)cc1	-4	13	.	19	-2
CCOc1cc(/C=C2/NC(=O)NC2=O)cc([N+](=O)[O-])c1O	9	-86*	?	-20	-11
CCN(CC(=O)Nc1ccc(NC(C)=O)cc1)C(=O)c1cc2c(s1)CCCCC2	-2	12	5	-9	0
N#CCSc1nnc(SCC#N)s1	-3	4	-75*	19	6
O=C(NCCOc1ccccc1F)c1ccc2ccccc2n1	1	.	.	.	.
COc1ccc(C(NC(C)=O)c2cc(Cl)c3cccnc3c2O)cc1OC (stereo not given)	22	2	-4	15	-1
N#CC(C#N)=c1ccc2c(c1)NC1(CCCCC1)N=2	16	-78*	?	-22	?
